Assay results from PubChem BioAssay AID1851 (National Center for Advancing Translational Sciences (NCATS), 2009).
Where “and” joins values, the source holds several entries; their conditions need not be identical. Equal values may be shown once. In all, about 16,000 compounds went through this assay and about 4,000 (25%) were called active. Inconclusive results (about 26%) are left out. Calls come from the whole dose curve; as a rule, active = well fitted curve in the direction sought with a large enough effect; inconclusive = small, poorly fitted or top-dose-only effect, or effect the other way; inactive = no such curve, though single readings can be large or run the other way. Only a sample is shown. The source holds several records for some structures; these can differ, active in one and inactive in another.

The compounds below were run against Cytochrome P450 2C9 (Homo sapiens) (UniProt P11712) (assay: Cytochrome panel assay with activity outcomes). Conditions: recombinant CYP, pro-luciferin dealkylation, luminescence, p450-cyp2c9; series mostly up to 57.1 µM.
Cytochrome P450 2C9 (Homo sapiens), sequence (P11712 whole entry, looked up): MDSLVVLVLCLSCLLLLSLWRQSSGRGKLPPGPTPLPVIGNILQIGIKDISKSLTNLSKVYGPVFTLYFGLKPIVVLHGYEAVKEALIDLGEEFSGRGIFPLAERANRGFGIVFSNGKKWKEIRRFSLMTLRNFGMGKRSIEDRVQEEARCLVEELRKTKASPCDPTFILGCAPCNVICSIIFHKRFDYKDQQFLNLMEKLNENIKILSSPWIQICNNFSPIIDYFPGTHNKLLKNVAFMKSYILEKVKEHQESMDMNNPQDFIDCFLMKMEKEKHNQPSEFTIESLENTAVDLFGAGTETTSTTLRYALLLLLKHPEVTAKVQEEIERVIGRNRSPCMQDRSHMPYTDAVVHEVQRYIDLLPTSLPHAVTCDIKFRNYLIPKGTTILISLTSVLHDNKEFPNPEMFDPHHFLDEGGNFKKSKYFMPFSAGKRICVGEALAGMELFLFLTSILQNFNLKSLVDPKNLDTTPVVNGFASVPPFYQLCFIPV
% is set by controls: 0 for no effect and ±100 for the full control effect.

SMILES | activity, negative = inhibition | AC50
C[N+]1(C)CCc2cc(O)c(O)cc2[C@H]1Cc1ccc(O)c(O)c1 | 6.54% [at 11.4 µM] (inactive) | –
Cc1ccc(C(=O)c2ccc(CC(=O)O)n2C)cc1 | – | inactive
CCOC(=O)N/N=C1/C[C@@H](O)[C@@H](O)[C@@H]2[C@@H]3C(=O)N(C(C)(C)C)C(=O)[C@H]3CC[C@H]12 | -0.388% [at 11.4 µM] (inactive) | –
C/C(CCN1CCc2nc(-c3ccccc3)c(-c3ccccc3)cc2C1)=N\O[C@@H](C)CN1CCCCc2nc(C)c(C)cc21 | 2.2% [at 11.4 µM] (inactive) | –
CC(C)Cn1c(SCc2nc3ccccc3c(=O)[nH]2)nc2ccccc2c1=O | – | 2 µM (active)
NC[C@@H]1O[C@H](C23CC4CC(CC(C4)C2)C3)Cc2c1ccc(O)c2O | – | inactive
N[C@@H]1[C@@H]2[C@@H]3C[C@H]4N(CC[C@@]14C(=O)C(=O)O)CC3=CCO[C@@H]2CC(=O)O | 5.63% [at 11.4 µM] (inactive) | –
CCCCOC(=O)Nc1nc2ccccc2s1 | – | inactive
CCOC(=O)c1c(NC(=O)Nc2ccccc2)sc(C)c1C | – | 3.55 µM (active)
Cn1c(SCC(=O)c2ccc3c(c2)Cc2ccccc2-3)nnc1-c1ccccc1 | – | 8.91 µM (active)
Clc1ccccc1-c1cc(NCc2ccccc2)ncn1 | 4.07% [at 2.29 µM] (inactive) | –
O=C(Nc1cccc(F)c1)N1CC[C@@]2(CCCN(C(=O)c3cc(C(F)(F)F)cc(C(F)(F)F)c3)C2)C1 | – | inactive
O=C(c1cnc(N2CCN(c3ncccn3)CC2)c2ccccc12)N1CCN(c2ccccn2)CC1 | – | 3.55 µM (active)
Cc1cc(O)c(/C=N/Nc2cccc(Cl)c2)c(=O)o1 | – | 3.16 µM (active)
CN(C)CC(O)COc1cccc(OCC(O)CN(C)C)c1 (stereo unspecified) | – | inactive
O=[N+]([O-])c1ccc2c(c1)Cc1cc(N=Cc3ccc4c(c3)OCO4)ccc1-2 | -3.27% [at 11.4 µM] (inactive) | –
CO[C@H]1COC(=O)C/C=C\[C@H](C)[C@H](OC)COC(=O)[C@@H](C)COC(=O)C/C=C\[C@@H]1C | -5.38% [at 11.4 µM] (inactive) and 5.78% [at 11.4 µM] (inactive) | –
NCCCCNCCCN | – | inactive and 12.6 µM (active)
N#[N+]c1ccc(Nc2ccccc2)cc1 | 5.95% [at 11.4 µM] (inactive) | –

SMILES | activity, negative = inhibition | AC50
Clc1ccc(N2CCCCCC2)nn1 | – | inactive
CS(=O)(=O)Nc1c(O)ccc2c1CCC[C@H]2C1=NCCN1 | – | inactive
Cn1cc(-c2nc3cnc(Oc4ccccc4)nc3n(CCC#N)c2=O)c2ccccc21 | – | inactive
CCOC(=O)C1CCCN(c2ncnc3c2cnn3-c2cccc(C)c2)C1 (stereo unspecified) | – | 12.6 µM (active)
CC(=O)Nc1ccc(NC(=O)CC2Nc3cccc4cccc(c34)NC2=O)cc1 (stereo unspecified) | – | 5.01 µM (active)
O=C(Cn1cnc2ccccc2c1=O)Nc1nnc(SCc2ccccc2)s1 | – | 8.91 µM (active)
Cc1ccc(-n2c(SCC(=O)NCc3ccco3)nc3sc4c(c3c2=O)CC(C)(C)SC4)cc1 | – | 2.24 µM (active)
COc1ccccc1N1CCN(CCCCNC(=O)c2ccc3ccccc3c2)CC1 | – | inactive
CCOC(=O)C1=C(C)NC2=C(C(=O)C(C(=O)OCC)C(c3ccc(OC)cc3)C2)C1c1ccccn1 (stereo unspecified) | – | 8.91 µM (active)
COCCNc1nc(-c2ccccc2CN(C)C)nc2ccccc12 | 1.68% [at 2.29 µM] (inactive) | –
C#C[C@]1(O)CC[C@@H]2[C@H]3CCc4cc(OC)ccc4[C@@H]3CC[C@@]21C | -27.5% [at 25.6 µM] (inactive) | –
Cc1nonc1NC(=O)N1CCCC1 | – | inactive
[N-]=[N+]=Nc1ccc(C(=O)CSC[C@@H](NC(=O)CC[C@@H](N)C(=O)O)C(=O)NCC(=O)O)cc1 | – | inactive
COC(=O)N1CCC2(CC1)CN(C(=O)Nc1cccc(C#N)c1)C2 | – | inactive
O=[N+]([O-])c1cc(/C=N/O)ccc1SCc1ccccc1 | – | inactive
Cc1onc(C(=O)/C=C/N(C)C)c1C(=O)Nc1nccs1 | – | inactive
NC(N)=NC(=O)c1nc(Cl)c(N2CCCCCC2)nc1N | – | inactive
COc1cccc(N(CC(=O)Nc2cccc(C(C)=O)c2)S(C)(=O)=O)c1 | – | 25.1 µM (active)
O=C1CC(N2CCN(C(c3ccccc3)c3ccccc3)CC2)C(=O)N1Cc1ccc(N2CCCC2=O)cc1 (stereo unspecified) | – | 7.08 µM (active)

SMILES | activity, negative = inhibition | AC50
CCCOc1ccccc1C1CC(=O)NC(C)=C1C(=O)OCC(C)C (stereo unspecified) | – | 1.12 µM (active)
N[C@@H](Cc1ccc(O)c(O)c1)C(=O)O | – | inactive
CCOC(=O)c1cc2c(C(F)(F)F)cc(-c3ccccc3)nc2o1 | – | 2.24 µM (active)
CC(=O)CC(=O)Nc1ccc2ccccc2c1 | 21.1% [at 11.4 µM] (inactive) | –
O=c1oc2cc(Oc3ccc(C(F)(F)F)cc3[N+](=O)[O-])ccc2c2c1CCCC2 | – | 12.6 µM (active)
COC(=O)c1sccc1NC(=O)c1cc(-c2cc(C)ccc2C)nc2ccccc12 | – | inactive
CCNc1ncc2nc(-c3ccc(F)cc3)c(=O)n(-c3ccccc3)c2n1 | – | inactive
Cn1cc(-c2nc3cnc(N4CCOCC4)nc3n(C3CC3)c2=O)c2ccccc21 | – | inactive
Clc1ccc(Cn2c(-c3cccnc3Cl)nc3ccccc32)c(Cl)c1 | – | 5.62 µM (active)
C[C@@H](N)[C@@H](C)Cc1ccccc1 | -11% [at 11.4 µM] (inactive) | –
CNc1cc(CS(=O)c2ccccc2)nc(-c2ccccc2)n1 (stereo unspecified) | – | inactive
COc1ccc(C(C(=O)NCc2ccccc2)N(Cc2cccs2)C(=O)c2cnccn2)cc1 (stereo unspecified) | – | 7.94 µM (active)
COC(=O)C1=C(C)N=C2SC(C)C(=O)N2C1/C=C/c1ccccc1 (stereo unspecified) | – | 4.47 µM (active)
Cc1noc(C)c1C(=O)N1CCC2(CCCN(c3ccncc3)C2)CC1 | – | inactive
CCNc1ncc2nc(-c3cc(F)cc(F)c3)c(=O)n(C[C@H]3CCCO3)c2n1 | – | inactive
Nc1ccc(S(=O)(=O)Nc2ccccn2)cc1 | – | inactive
NOCC(=O)O | – | inactive
CO[C@H]1COC(=O)C/C=C\[C@H](C)[C@@H](OC)COC(=O)[C@@H](C)COC(=O)C/C=C\[C@@H]1C | – | 2.51 µM (active)
